# Screens deposited in PubChem BioAssay by National Center for Advancing Translational Sciences (NCATS).
# A549 viability = counter-screen for Nrf2 inhibitors: cytotoxicity in A549 cells | A549 ARE-Fluc cells, CellTiter-Fluor viability, 18-24 h | Potency, µM (titrated, usually from 46 µM), without a hit: at the top dose activity change, negative = cytotoxicity, hits mostly inhibitors | 0.16% of 390,000 active | AID 504648; also: % is scaled to controls: 0 for no effect and ±100 for the full control effect
#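 A549 ARE-Fluc cells in 5% FBS OPTI-MEM, 5000 cells/well, rested 2 h then exposed to compounds in concentration-response for 18-24 h at 37 °C. Viability by CellTiter-Fluor fluorescence (Ex 405/Em 525) after 30 min; luciferase luminescence (BugLite, 15 min, RT) read afterwards.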
# Nrf2 activator = activators of Nrf2 (ARE) signaling; AID 624171; AREc32 ARE-luciferase reporter (MCF7-derived line), luminescence, 24 h; Potency, µM (top dose mostly 46.1 µM), for the others: top-dose activation, usual class: activators; 0.31% of 410,000 active; also: % of control where 0% means no effect; nearly all actives have a fitted effect of over 65% in size
#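 AREc32 cells carrying an ARE-driven firefly luciferase, 1000 cells/well in OPTI-MEM with 5% FBS, dosed after overnight attachment and incubated 24 hr at 37 deg C. Steady-Glo luminescence read after 30 min at RT.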
# PINK1 expr mod = modulators of PINK1 expression | Potency, µM (doses to about 76.6 µM), for the others: at the highest dose activation (PINK1 increase), usual class: activators | 0.2% of 410,000 active | PINK1 immunofluorescence, high-content cytometry, 24 h | AID 624263; active = well fitted activation curve with a large enough effect; inconclusive = small, poorly fitted or top-dose-only effect; cell line not stated here; also: % of control where 0% means no effect; nearly all actives have a fitted effect of over 65% in size
#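 Stable cell line treated 24 h with compounds at 5 concentrations (CCCP controls), then fixed and immunostained for PINK1 plus nuclear and cell stains; PINK1 immunofluorescence quantified by laser-scanning microplate cytometry.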
# Nrf2 inh = inhibitors of Nrf2 signaling; A549 ARE-Fluc reporter, luciferase luminescence, 18-24 h; Potency, µM (series often up to 46 µM), for inactives: top-dose activity change, negative = inhibition, actives largely listed as inhibitors; 2.1% of 360,000 active; also: % is scaled to controls: 0 for no effect and ±100 for the full control effect; nearly all actives have a fitted effect of over 60% in size
#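 Reporter: ARE-Fluc in A549. Exposure: 18-24 h, 37 °C, 5% CO2, 5% FBS OPTI-MEM. Readouts: fluorescent cytotoxicity (CellTiter-Fluor), then luminescent Nrf2 signal after BugLite.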
# Epigenetic reg = regulators of epigenetic silencing causing reporter derepression in mouse cells. murine LDR cells, GFP reporter derepression, 30 h. Potency, µM (series often up to 53.9 µM), without a hit: top-dose GFP activation, hits mostly activators. 0.2% of 280,000 active. AID 1865; also: % of control where 0% means no effect; nearly all actives have a fitted effect of over 60% in size
#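 Derepression of a silenced CMV-GFP reporter in murine LDR cells is scored by enumerating GFP-positive cells with a laser-scanning microplate cytometer after 30 hours of treatment at 37 C.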
# The depositor's hits bear a star; ? = inconclusive; nt = not tested or not shown; ! = not active in a repeat; [ ] = remark or other dose. The list is not random: actives were taken first. Their share in the collection is about 2.4%. Unless noted, calls follow the shape of the dose curve; as a rule, active = well fitted curve in the direction sought with a large enough effect; inconclusive = small, poorly fitted or top-dose-only effect, or another doubt; inactive = no such curve, though single readings can be large; an effect the other way counts as inactive or inconclusive. Potency is read from the fitted curve at half-maximal effect.
SMILES,A549 viability,Nrf2 activator,PINK1 expr mod,Nrf2 inh,Epigenetic reg
CCN(CC)CCNCC1C(=O)O[C@@H]2C[C@@]3(C)CCC[C@H](C)C3=C[C@H]12 (stereo partly specified),1%,11µM*,-2%,-11%,nt
COc1ccc2c(c1)C/C(=C\c1ccc(N(C)C)cc1)C2=O,nt,nt,2%,nt,nt
COc1cc(-c2ccc3ncnc(NCc4ccc(C)o4)c3c2)cc(OC)c1OC,-15%,nt,nt,?,nt
Cc1nn(C)c(C)c1CN(C)C(=O)c1cc2n(n1)C(C(F)(F)F)CC(c1cccs1)N2 (stereo unspecified),-2%,0%,0%,13µM*,-1%
COc1ccc(NC(=O)/C=C/c2ccc(OC(F)F)cc2)cn1,-18%,4%,8%,18µM*,nt
Cc1ncc(N=Nc2ccccc2)c(-c2ccccc2)n1,-1%,4µM*,17%,-2%,2%
COc1ccc(C(=O)NC(C(=O)N2CCN(C/C=C/c3ccccc3)CC2)C(C)C)cc1 (stereo unspecified),nt,-1%,1%,nt,nt
Cc1cnc(C=NNC(N)=S)c2cccc(N)c12,?,3%,-6%,7.3µM*,nt
O=C(Nc1ccc(Br)cn1)c1coc(=O)c(Br)c1,-1%,18µM*,1%,?,2%
COCCCNC(=O)CC1C[C@H](C(=O)N2CCCCC2)[C@@]2(CCc3ccccc3)c3[nH]c4ccc(OC)cc4c3CCN2C1=O (stereo partly specified),-10%,0%,1%,-20%,nt
COCCCNC(=O)CN1C(=O)c2c(c3ccccc3n2C)C1c1ccc(OC)cc1 (stereo unspecified),-1%,5%,0%,-4%,0%
CC(=O)N1CCN(C(c2ccccc2)c2ccccc2)CC1,nt,0%,nt,nt,nt
CC(=O)c1cn(CC(=O)Nc2ccc(C)cc2)c2ccccc12,-3%,4%,-1%,?,-1%
CC[C@H](C)Cc1cn([C@@H](CCCN=C(NC(=O)OC(C)(C)C)NC(=O)OC(C)(C)C)C(=O)NCCCCCCCCCCC(=O)N2CCN(C(=O)OC(C)(C)C)CC2)nn1,?,-4%,-1%,?,nt
CC(C)Cc1ccc(CN2CCCC(NC(=O)c3ccnn3C)C2)cc1 (stereo unspecified),-19%,0%,2%,13µM*,nt
CCn1nc(C(=O)Nc2nc(-c3ccccn3)cs2)c2ccccc2c1=O,-8%,5%,3%,?,nt
CCOc1ccc(Nc2cc(C)nc3nncn23)cc1,2%,6%,-1%,-10%,0%
COc1ccccc1OCC(=O)NNC(=O)C1CCN(c2ncnc3sc(C)c(C)c23)CC1,0%,0%,1%,23µM*,nt
Cc1ccc(/C=C/C(=O)N2CCC(c3nc4ccccc4o3)CC2)cc1,-15%,4%,1%,?,-2%
COc1ccc(-n2c(C)cc(/C=C3\SC(=S)NC3=O)c2C)cc1,2%,0%,32µM*,?,25µM*
COc1ccc([C@H]2CC(=O)C=C(c3ccc(C(F)(F)F)c(C(F)(F)F)c3)C2)cc1OC,4%,2%,4%,?,nt
COc1ccccc1C(=O)NC(=S)Nc1ccc(N2CCN(C(=O)c3ccco3)CC2)cc1,-17%,-1%,-1%,21µM*,nt
CCc1nc2cc(C(=O)N3CCC[C@H]3C(=O)OC)cc(NC(=O)c3ccccc3OC)c2n1C,nt,nt,0%,nt,nt
O=S(=O)(NCCNCC=Cc1ccc(Br)cc1)c1cccc2cnccc12,nt,nt,0%,nt,nt
C=CCn1c(C)cc(-c2csc(NC(=O)C3CCN(c4ncnc5sc(C)c(C)c45)CC3)n2)c1C,4%,1%,-1%,-26%,nt
SMILES,A549 viability,Nrf2 activator,PINK1 expr mod,Nrf2 inh,Epigenetic reg
CN(Cc1ccccc1)C(=O)c1cccc(NC(=O)Cc2ccc(NC(=O)C3CCN(C(=O)CCc4ccccc4)CC3)cc2)c1,-17%,4%,1%,16µM*,nt
COc1ccc(-n2c3c(c(=O)[nH]c2=O)C(C(F)(F)F)(C(F)(F)F)N=C(CC(C)C)N3)cc1,1%,3%,5%[38.3 µM],?,-1%
Cc1ccc(NCC(=O)N/N=C\c2ccc([N+](=O)[O-])o2)cc1,?,8%,2%[38.3 µM],21µM*,-2%
COCCn1c(=S)[nH]c2cc(C(=O)N3CCN(C4CCCCC4)CC3)ccc2c1=O,nt,0%,1%,nt,nt
O=C(Nc1cccc(NC(=O)c2cncc(Br)c2)c1)c1cncc(Br)c1,2%,0%,4%,8.2µM*,nt
COc1cccc(CNC(=O)CN2CCC(c3nc4ccc(C)cc4[nH]3)CC2)c1,0%,0%,4%,16µM*,2%
COc1ccc(Cn2c(=O)[nH]c3cc(C(=O)N4CCN(c5ccccc5OC)CC4)ccc3c2=O)cc1,-26%,0%,3%,21µM*,nt
O=C1CCC(C(=O)Nc2cccc(S(=O)(=O)Nc3ccccc3F)c2)=NN1,2%,2%,-2%,26µM*,nt
Cc1ccc(-n2nc3c(=O)n(CC(=O)NC(C)CCc4ccccc4)nc(C)c3c2C)cc1 (stereo unspecified),-13%,1%,7%,5.2µM*,nt
Nc1nc(SCC(=O)Nc2cccc(Oc3ccccc3)c2)n[nH]1,-3%,4%,1%,16µM*,-1%
NS(=O)(=O)c1ccc(S(=O)(=O)N2CCN(c3nc(-c4ccccc4)nc4ccccc34)CC2)cc1,-12%,nt,2%,23µM*,nt
COc1ccc(Cn2c(=O)[nH]c3cc(C(=O)N4CCN(c5ccccc5F)CC4)ccc3c2=O)cc1,2%,0%,8%,-19%,nt
CSc1ccccc1NC(=O)Nc1ccc(Cl)cc1,23%[1.84 µM],5%,?,7.3µM*,0%
CCOC(=O)Cc1csc(NC(=S)NC(=O)c2ccc(C)cc2)n1,-10%,-3%,2%,2.1µM*,6%
CCOC(=O)c1noc2nc(C)n(CC(=O)Nc3cccc(OC)c3)c(=O)c12,11%,7%,0%,nt,-1%
COc1ccccc1N1CCN(C(=O)C2CCN(S(=O)(=O)c3ccc4c(c3)CC(C)N4C(C)=O)CC2)CC1 (stereo unspecified),11%,0%,1%,-18%,nt
N#Cc1nc(Nc2cc(F)cc(F)c2)c2ncn(CCCN3CCCC3)c2n1,2.1µM*,nt,nt,6%,nt
COC1C(CO)OC(n2c3c(Cl)cccc3c3c4c(c5c6cccc(Cl)c6[nH]c5c32)C(=O)NC4=O)C(O)C1O (stereo unspecified),?,3%,40µM*,?,nt
CC(=O)Oc1cc2c(c3ccccc13)CCC2=O,0%,13µM*,1%,-1%,nt
COc1cc2nc(N(CCCN(C)C)C(=O)c3ccc(C(=O)c4ccccc4)cc3)sc2cc1OC,-10%,3%,-2%,4%,nt
CC(C)c1ccc(NC(=O)c2cc3c(=O)[nH]c4ccccc4c3n2C)cc1,12%,1%,3%,-26%,3%
Cc1cc(C(=O)COC(=O)c2ccc(O)cc2)c(C)n1CCc1ccc(F)cc1,0%,4%,3%,22%,3%
N#Cc1c(C(F)(F)F)cc(-c2ccc(Cl)cc2)[nH]c1=O,-25%,1%,?,16µM*,-1%
CCC1(C2CCN(C(=O)c3cc(F)ccc3F)CC2)NC(=O)N(CCc2scnc2C)C1=O (stereo unspecified),nt,nt,0%,nt,nt
COCC(=O)Nc1cc(C(=O)N2CCN(c3ccccc3)C(=O)C2)cc2nc(-c3ccccc3)n(C)c12,nt,nt,0%,nt,nt
